Shown are actives, neighbours in structure and some others; about 6.2% of the full set was active somewhere.
MARV entry inh = blocks Marburg virus binding to or entry into cells. Marburg virus pseudotyped entry inhibition, cell reporter. actives 1.8% (n = 300,000). Potency, µM (doses to about 37.8 µM), for the others: at the top dose activity change, negative = inhibition, hits mostly inhibitors; calls by dose curve; tested in HEK293 cells; also: potency is read from the fitted curve at half-maximal effect
HCMV antiviral = human cytomegalovirus inhibition; HFF cells, HCMV-luciferase reporter, 72 h; stronger effect = lower value; AID 1259415; activity change, negative = inhibition, % at 57.5 µM; actives 4.5% (n = 410,000); in the data active = activity change below about -60%; inconclusive = no clear call, values can overlap the other calls; inactive = above about -39%
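Cell-based, HFFs, 1000 cells/well, 16 h 37C; cpds in DMSO + HCMV-luc, MOI 1 PFU/cell; 72 h 37C; OneGlo luminescence after 5 min RT; norm. to buffer vs Salinomycin 10uM.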
Lassa entry inh = blocks Lassa virus binding to or entry into cells; Lassa virus pseudotype entry inhibition, cell reporter; Potency, µM (series often up to 37.9 µM), without a hit: top-dose activity change, negative = inhibition, hits mostly inhibitors; actives 1.2% (n = 300,000); calls by dose curve; tested in HEK293 cells; also: potency is read from the fitted curve at half-maximal effect; nearly all actives have a fitted effect of over 50% in size
FMDV inh = blocks foot and mouth disease virus; AID 1159524; Potency, µM (series often up to 57.9 µM), for inactives: at the top dose activity change, negative = inhibition, most hits filed as inhibitors; actives 1.2% (n = 410,000); FMDV antiviral cell-based qHTS; calls by dose curve; tested in HEK293T cells; also: read-out not given here; potency is read from the fitted curve at half-maximal effect; nearly all actives have a fitted effect of over 45% in size
* marks the source's active call; other numbers are inactive results; ! = a repeat was not active; [ ] = dose if it differs, or a comment. % is scaled to controls: 0 for no effect and ±100 for the full control effect.

How did O=[N+]([O-])c1cc(S(=O)(=O)N2CCCCCC2)ccc1F do in these assays?
MARV entry inh: 11.2µM*; HCMV antiviral: -97.2*; Lassa entry inh: inconclusive; FMDV inh: inconclusive

What do the screens show for `C[C@@H]1CN([C@H](C)CO)S(=O)(=O)c2ccc(Br)cc2O[C@@H]1CN(C)Cc1ccc(-c2ccccc2)cc1`?
HCMV antiviral: -10.1; FMDV inh: -23.0%

What do the screens show for `CC1(C)Cc2c(sc(NC(=O)c3ccccc3)c2C(=O)O)CO1`?
MARV entry inh: inconclusive; HCMV antiviral: 66.0; Lassa entry inh: inconclusive; FMDV inh: 9.4%

Results for CC(C)C(=O)N1CCN(c2nc(-c3ccc(Cl)cc3)cs2)CC1 ?
HCMV antiviral: -70.4*; FMDV inh: -12.9%

Results for CCC(C)NC(=O)CSc1c2c(nc3ccccc13)CCCC2 (stereo not given) ?
MARV entry inh: inconclusive; HCMV antiviral: 65.8; Lassa entry inh: -25.7%; FMDV inh: 25.1µM*

Results for Cc1cccc(/C=C/c2onc(C)c2[N+](=O)[O-])n1 ?
MARV entry inh: -4.4%[46.1 µM]; HCMV antiviral: -108.9*; Lassa entry inh: -28.1%; FMDV inh: 14.1µM*

What do the screens show for `O=C(COc1ccccc1)NC1CCS(=O)(=O)C1` (stereo not given)?
MARV entry inh: 0.1%; HCMV antiviral: 1.9; Lassa entry inh: 6.7%; FMDV inh: -10.8%

Results for CC#C[C@]1(O)CC[C@H]2[C@@H]3CCC4=CC(=O)CCC4=C3[C@@H](c3ccc(N(C)C)cc3)C[C@@]21C ?
MARV entry inh: 10µM*!; HCMV antiviral: 113.7; Lassa entry inh: 8.2µM*!; FMDV inh: -22.5%

Results for O=C(c1ccccc1)N1CCN(C(=O)c2ccccc2)c2ccccc21 ?
MARV entry inh: inconclusive; HCMV antiviral: -99.8*; Lassa entry inh: inconclusive; FMDV inh: 35.5µM*

Results for CCOC(=O)C1(Cc2ccccc2C(F)(F)F)CCN(C2CCN(C(C)C)CC2)CC1 ?
MARV entry inh: 7.3µM*; HCMV antiviral: -68.6*; Lassa entry inh: inconclusive; FMDV inh: -8.7%

What do the screens show for `Cc1ccc(F)cc1C(=O)N1CCCC(c2cc(C(=O)NCc3ccc(F)cc3)no2)C1` (stereo not given)?
HCMV antiviral: -17.4; FMDV inh: inconclusive

How did Cc1ccc2[nH]nc(C(=O)N3CCOc4ccc(CN5CCc6sccc6C5)cc4C3)c2c1 do in these assays?
FMDV inh: -20.8%

What do the screens show for `Cc1ccc(N=Nc2cc(C)ccc2O)c(C)c1`?
HCMV antiviral: -6.6; FMDV inh: 72.8%

Results for CSc1ccc(C2c3[nH]c4ccccc4c3CCN2C(=O)c2ccnn2C)cc1 (stereo not given) ?
MARV entry inh: inconclusive; HCMV antiviral: -11.1; Lassa entry inh: inconclusive; FMDV inh: 17.2%

Results for O=C1C(=O)N(C2CCN(C(=O)c3ccc(F)cc3)CC2)CCN1Cc1ccc(F)cc1 ?
HCMV antiviral: -4.0; Lassa entry inh: 9.6%[46.1 µM]; FMDV inh: -18.0%

Results for Cc1cc(C)cc(N2C(=O)NC(=O)/C(=C\C=C\c3ccco3)C2=O)c1 ?
MARV entry inh: inconclusive; HCMV antiviral: -98.8*; Lassa entry inh: inconclusive; FMDV inh: 14.1µM*

Results for COC(=O)CC1=C(C(=O)OC)[C@H](c2cccc(OCC(N)=O)c2)C(C#N)=C(N)O1 ?
MARV entry inh: -29.8%

Results for Cc1nc(C(=O)NNC(=O)c2ccc(C(F)(F)F)cc2)cs1 ?
MARV entry inh: inconclusive; HCMV antiviral: -89.2*; Lassa entry inh: -17.3%; FMDV inh: 38.2%

Results for O=C(NCc1nc2cccnc2n1Cc1ccc(F)cc1)c1ccccc1C(F)(F)F ?
HCMV antiviral: -60.6*; Lassa entry inh: 6.3%[46.1 µM]; FMDV inh: -6.6%

Results for Cc1ccc(C2(CCNS(=O)(=O)c3ccc(C)cc3)CCOC(C(C)C)C2)cc1 (stereo not given) ?
MARV entry inh: 6.51µM*; HCMV antiviral: -22.3; Lassa entry inh: inconclusive; FMDV inh: -3.4%

How did COc1ccc(NC(=O)c2cc(-c3ccc(F)cc3OC(C)C)n[nH]2)cn1 do in these assays?
HCMV antiviral: -14.8; FMDV inh: -29.6%

What do the screens show for `CC1Cc2ccccc2N1S(=O)(=O)c1cccc(C(=O)NCc2ccncc2)c1` (stereo not given)?
MARV entry inh: 7.94µM*; HCMV antiviral: -88.5*; Lassa entry inh: -20.4%; FMDV inh: -29.7%

How did COc1cc(C(=O)N/N=C/c2sccc2C)cc(OC)c1OC do in these assays?
MARV entry inh: inconclusive; HCMV antiviral: -87.0*; Lassa entry inh: inconclusive; FMDV inh: 11.7%

How did CC(/C=C/c1ccco1)=N\NC(=O)CNc1cccc(C)c1 do in these assays?
HCMV antiviral: -60.7*; FMDV inh: -16.0%

Results for CCCCCCC#C[C@@H]1C=C[C@H](OC(=O)OCC)[C@@H](COC(=O)OCC)O1 ?
MARV entry inh: -12.0%[14.2 µM]

Results for Cc1cc(F)ccc1S(=O)(=O)Nc1ccccc1C(=O)Nc1ccccc1-c1nc2ccccc2[nH]1 ?
MARV entry inh: inconclusive; Lassa entry inh: 11.2µM*; FMDV inh: 0.0%

How did COCc1cc2cc3c(cc2c2c(C(=O)OC)c(C(=O)OC)c(C(=O)OC(C)(C)C)n12)OCO3 do in these assays?
MARV entry inh: -26.9%[14.2 µM]; Lassa entry inh: inconclusive

What do the screens show for `CN1CCN(C2=Cc3ccc(Cl)cc3Sc3ccc(F)cc32)CC1`?
MARV entry inh: 7.94µM*; HCMV antiviral: 22.1; Lassa entry inh: inconclusive; FMDV inh: -1.1%

How did COc1ccc(CN2C(=O)CSCC2=O)cc1OC do in these assays?
HCMV antiviral: -8.5; FMDV inh: -12.3%

What do the screens show for `CN(C(=O)CSc1nc2ccc(NC(=O)c3ccccc3F)cc2s1)c1ccccc1`?
MARV entry inh: inconclusive; HCMV antiviral: 12.8; Lassa entry inh: inconclusive; FMDV inh: 39.8µM*

Results for CCCCN(CC)CCNC(=O)c1ccc2c(Cl)c3c(nc2c1)CCC3 ?
MARV entry inh: inconclusive; HCMV antiviral: -34.5; Lassa entry inh: inconclusive; FMDV inh: -11.9%

What do the screens show for `C=CCn1c(=NC(=O)c2ccc(S(=O)(=O)N3CCc4ccccc4C3)cc2)sc2cc(S(N)(=O)=O)ccc21`?
MARV entry inh: inconclusive; HCMV antiviral: -65.1*; Lassa entry inh: inconclusive; FMDV inh: 0.7%

How did CCCNC(=O)c1cc2c(c(-c3cccc(-c4cc5ccccc5o4)c3)n1)[C@H](CCO)N(C(=O)NC(C)C)C2 do in these assays?
HCMV antiviral: -88.4*; FMDV inh: inconclusive

How did Cc1cc(Cl)c(S(=O)(=O)NC2CCCC2)cc1OCC(=O)NC1CCCCC1 do in these assays?
MARV entry inh: inconclusive; HCMV antiviral: -90.1*; Lassa entry inh: inconclusive; FMDV inh: -12.2%

What do the screens show for `O=C(O)CCn1cc(C=C2C(=O)NC(=O)NC2=O)c(-c2ccc(Br)cc2)n1`?
MARV entry inh: inconclusive; HCMV antiviral: -11.8; Lassa entry inh: 23.4%; FMDV inh: -1.7%

Bioassay records: PubChem, National Center for Advancing Translational Sciences (NCATS)
